Screening data from PubChem BioAssay.
Sampled rows, rich in hits. Any-hit rate of the full collection: about 10%.
IMPase inh: cell-permeable inhibitors of inositol monophosphatase (IMPase); CHO-M1 cells, IP1 accumulation, HTRF TR-FRET ratio; inhibition (IP1 accumulation), % at 46.1 µM; 120,000 tested, under 10 active; active = well fitted curve in the direction sought with a large enough effect in the signal ratio, not every such curve was filed as active; inconclusive = small, poorly fitted or top-dose-only effect, or a change in a side signal; inactive = no such curve, though single readings can be large or run the other way; the % refers to the signal ratio;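 note: cells stimulated with carbachol in lithium chloride buffer; plate controls were DMSO basal wells for no effect and reference inhibitor wells for full effect; higher means more IMPase inhibition seen as more IP1 and lower FRET ratio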
Target sequence (P97697 whole entry, looked up): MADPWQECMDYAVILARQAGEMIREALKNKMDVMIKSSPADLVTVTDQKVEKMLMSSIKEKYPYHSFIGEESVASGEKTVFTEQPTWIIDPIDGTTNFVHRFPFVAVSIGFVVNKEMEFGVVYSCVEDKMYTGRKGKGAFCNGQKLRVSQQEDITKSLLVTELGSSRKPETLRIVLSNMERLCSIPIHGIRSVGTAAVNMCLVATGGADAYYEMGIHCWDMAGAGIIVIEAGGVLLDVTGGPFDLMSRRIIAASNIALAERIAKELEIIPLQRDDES
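CHO-M1 cells (CHO stably expressing M1 receptor), compound up to 46 uM final, stimulated with carbachol (50 uM as added) in buffer with 50mM LiCl, pH 7.4, 30 min at 37C. Cytosolic IP1 read by TR-FRET; AC50 from Hill fits.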
LMNA splice mod: changes lamin A minigene splicing in HeLa cells. hit rate 0.01% among 200,000. HeLa LMNA splicing GFP/RFP minigene ratio, 48 h. Potency, µM (series often up to 46.1 µM), for the others: top-dose ratio change, negative = inhibition, most hits filed as inhibitors; active = well fitted inhibition curve with a large enough effect in the signal ratio, with a control signal flat, not every such curve was filed as active; inconclusive = small, poorly fitted or top-dose-only effect, or effect the other way, or a change in a side signal; the % refers to the signal ratio; note: potency is the fitted concentration of half-maximal effect
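Read-out is the ratio of GFP to DsRed2 object intensity, acquired by 488 nm laser-scanning cytometry on HeLa lamin A-EGFP minigene reporter cells. Compound incubation 48 hrs at 37 °C in Opti-MEM with 2% FBS; DMSO 0.5% final.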
PNC inhibitor: blocks assembly of the perinucleolar compartment; PC3M PTB-GFP, PNC prevalence imaging, 16 h; active compounds read low; activity change (PNC), negative = inhibition, % at 10 µM; hit rate 3.1% among 140,000;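 active = readout at or below -70, meaning at least 70% loss of cells showing the perinucleolar compartment, a nuclear body marking cancer cells; inconclusive = readout between -30 and a set limit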;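 note: plate controls were DMSO wells for no effect and camptothecin positive control wells for full effect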
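PC3M cells stably expressing PTB-GFP, 750–1000 cells/well, treated 16 h at 37 °C with compound (23 nl of library stock), in duplicate. After paraformaldehyde fixation and Hoechst stain, imaged at 20x; PNC prevalence scored by image analysis.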
Luc counter: counter-screen: inhibitors of Kinase-Glo firefly luciferase. Potency, µM (doses to about 38.3 µM), without a hit: at the top dose activity change, negative = inhibition, hits mostly inhibitors. hit rate 0.28% among 200,000. Kinase-Glo luciferase, ATP luminescence, 8 min; active = well fitted inhibition curve with a large enough effect; inconclusive = small, poorly fitted or top-dose-only effect; note: potency is the fitted concentration of half-maximal effect; nearly all actives have a fitted effect of over 60% in size
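Recombinant Kinase-Glo luciferase, 10 uM ATP (linear range), luciferin; imidazole pH 7.2 / KCl / MgCl2 / Tween / BSA buffer; 8 min RT; luminescence.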
ALDH1A1 inh: ALDH1A1 (human) enzyme inhibition; Potency, µM (titrated, usually from 75.3 µM), inactives show at the highest dose activity, negative = inhibition, hits mostly inhibitors; hit rate 7.3% among 220,000; P00352; AID 1030; Purified ALDH1A1, NADH fluorescence, propionaldehyde substrate;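 note: potency is the fitted concentration of half-maximal effect; plate controls were no enzyme wells and a reference inhibitor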
HPGD block: blocks human HPGD enzyme activity; P15428; purified HPGD, NADH fluorescence kinetic, PGE2 substrate; Potency, µM, for inactives: at the top dose activity change, negative = inhibition, usual class: inhibitors; hit rate 4.3% among 150,000; AID 894; note: potency is the fitted concentration of half-maximal effect
Target sequence (P15428 whole entry, looked up): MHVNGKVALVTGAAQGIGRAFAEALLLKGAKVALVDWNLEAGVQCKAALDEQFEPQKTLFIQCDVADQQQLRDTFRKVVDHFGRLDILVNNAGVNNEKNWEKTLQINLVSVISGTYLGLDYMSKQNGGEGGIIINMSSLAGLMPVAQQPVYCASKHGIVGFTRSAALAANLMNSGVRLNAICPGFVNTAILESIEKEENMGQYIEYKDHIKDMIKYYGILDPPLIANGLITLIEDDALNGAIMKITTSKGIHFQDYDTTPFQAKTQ
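NADH formation kinetics: reaction with 30 uM PGE2 and 1 mM NAD+ (final), 20 nM enzyme, Tris-HCl pH 8 with Tween 20, after 15 min compound preincubation at room temperature. Fluorescence change, last versus first of five reads.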
* = called active by the depositor; [ ] = another dose, or the depositor's remark. Unless noted, calls come from the whole dose curve; as a rule, active = well fitted inhibition curve with a large enough effect (not every such curve was filed as active); inconclusive = small, poorly fitted or top-dose-only effect, or another doubt; inactive = no such curve, though single readings can be large or run the other way. Unless noted, % is set by controls: 0 for no effect and ±100 for the full control effect.

Cc1ccc(C(=O)O)cc1-n1c(C)ccc1-c1ccccc1 was read as IMPase inh -4.
`CCc1nc(OCc2ccccc2)c2sc3nc4c(cc3c2n1)COC(C)(C)C4` gave IMPase inh 4, LMNA splice mod 5%, PNC inhibitor inconclusive, Luc counter -3%, ALDH1A1 inh 0.79µM* and HPGD block -25%.
Screening CC(CCc1ccco1)NC(=O)CSc1cc(=O)n(C)c2ccccc12 (centres undefined) returned IMPase inh 0, LMNA splice mod 7%, PNC inhibitor inconclusive, Luc counter -4%, ALDH1A1 inh inconclusive and HPGD block 25µM*.
Cc1cc2c(=O)n(Cc3ccco3)c(SCC(=O)c3ccc(Cl)s3)nc2s1 was read as IMPase inh 26, LMNA splice mod 20%, PNC inhibitor inconclusive, Luc counter 3%, ALDH1A1 inh 16µM* and HPGD block 28µM*.
`CCCc1cc(=O)[nH]c(SCc2csc(-c3ccccc3)n2)n1` gave LMNA splice mod inconclusive, PNC inhibitor inconclusive, Luc counter 2%, ALDH1A1 inh -7% and HPGD block -28%.
`COc1ccc(CN2CCN(C(=O)c3cccs3)CC2)c(OC)c1OC` gave IMPase inh 7, LMNA splice mod 0%, PNC inhibitor -16, Luc counter -6%, ALDH1A1 inh 18µM* and HPGD block -11%.
Cc1cc2cc(CNS(=O)(=O)c3ccc4ccccc4c3)ccc2n1C was read as IMPase inh -15, LMNA splice mod -15%, PNC inhibitor -102*, Luc counter -3%, ALDH1A1 inh 14µM* and HPGD block -16%.
N#CCCn1c(=O)c(-c2cccs2)nc2cnc(N3CCOCC3)nc21 was read as LMNA splice mod 12% and ALDH1A1 inh inconclusive.
Screening C[C@@H]1NC(=O)c2cc([N+](=O)[O-])cc(I)c2NCC[C@@H](C(N)=O)NC(=O)[C@H](CC(N)=O)NC1=O returned LMNA splice mod -8%, PNC inhibitor -103*, Luc counter -2%, ALDH1A1 inh -5% and HPGD block -11%.
Cc1ccc(SCc2noc(C(=O)NC(C)C)c2C(=O)O)cc1C was read as IMPase inh 1, LMNA splice mod inconclusive, PNC inhibitor -1, Luc counter 1%, ALDH1A1 inh inconclusive and HPGD block -14%.
For CCOC(=O)c1c(NC(=O)COC(=O)Cn2c(C(F)(F)F)nc3ccccc32)sc(C)c1C the results were IMPase inh 9, LMNA splice mod 5%, PNC inhibitor inconclusive, Luc counter 1%, ALDH1A1 inh 99% and HPGD block -20%.
`O=C1CC(N2CCOCC2)C(=O)N1c1ccccc1Cl` (centres undefined) gave IMPase inh 4, LMNA splice mod -10%, PNC inhibitor -94*, Luc counter -2%, ALDH1A1 inh inconclusive and HPGD block -9%.
COC(=O)NNC(=O)COc1ccc2ccccc2c1Br was read as LMNA splice mod -2%, PNC inhibitor -82*, Luc counter -3%, ALDH1A1 inh -1% and HPGD block 16µM*.
CCN1CCN(C(=O)C2c3cc(OC)c(OC)cc3C(=O)N(C)C2c2ccc(SC)cc2)CC1 (centres undefined) was read as IMPase inh 13, LMNA splice mod 4%, PNC inhibitor -100*, Luc counter 0%, ALDH1A1 inh inconclusive and HPGD block -18%.
For C[C@@H]1CC[C@H]2C(=O)NC[C@@H](O)CN2[C@@H]1c1ccc(Br)cc1 the results were ALDH1A1 inh 1%[13.5 µM].
COc1ccc(NC(=O)C2CCN(C(=O)c3ccccc3)CC2)c(OC)c1 was read as IMPase inh 5, LMNA splice mod 15%, PNC inhibitor 24, Luc counter 0%, ALDH1A1 inh 1.6µM* and HPGD block -13%.
